According to PubChem BioAssay:
The source made the active and inactive calls. How the calls were made is not given here.

What follows are compounds tested against Protein kinase 7 (PK7), Plasmodium falciparum 3D7 (PF3D7_0213400) (UniProt Q7YTF7) (assay: inhibition of Plasmodium PK7 catalytic activity – biochemical, TCAMS antimalarial set, Kinase-Glo luminescence (AID 1159587)). Conditions: recombinant PfPK7, Kinase-Glo ATP depletion luminescence.
Protein kinase 7 (PK7), Plasmodium falciparum 3D7 (PF3D7_0213400), sequence (Q7YTF7 1-343): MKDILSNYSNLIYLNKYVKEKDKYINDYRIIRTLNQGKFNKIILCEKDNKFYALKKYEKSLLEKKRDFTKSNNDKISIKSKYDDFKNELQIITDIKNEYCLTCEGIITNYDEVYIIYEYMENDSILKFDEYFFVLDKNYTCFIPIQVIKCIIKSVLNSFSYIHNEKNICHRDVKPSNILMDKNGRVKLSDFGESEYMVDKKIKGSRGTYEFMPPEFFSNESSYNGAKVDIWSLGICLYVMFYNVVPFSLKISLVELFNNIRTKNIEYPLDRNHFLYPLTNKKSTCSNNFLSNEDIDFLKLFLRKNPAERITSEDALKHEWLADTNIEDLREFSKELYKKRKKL

Compound	outcome
O=C(/C=C/c1cccc2ccccc12)NC1CCC(CN2CCC(c3c[nH]c4ccccc34)CC2)CC1 (stereo not given)	inactive
CN(c1cc(NC(=O)c2cccs2)ccn1)C1CCN(Cc2ccccc2)CC1	inactive
Oc1ccccc1CNCC(O)c1cc(C(F)(F)F)cc(C(F)(F)F)c1 (stereo not given)	inactive
Cn1cc(CN2CCC(CCOC(c3ccccc3)c3ccccc3)CC2)cn1	inactive
COc1ccc(-c2ccccc2)cc1NC(=S)NC1CCC(CN2CCC(c3c[nH]c4ccccc34)CC2)CC1 (stereo not given)	inactive
C=CCOc1ccccc1CNCC(O)c1cccc(C(F)(F)F)c1 (stereo not given)	inactive
O=C(Nc1ccc(Oc2ccccc2)cc1)NC1CCC(CN2CCC(c3c[nH]c4ccccc34)CC2)CC1 (stereo not given)	inactive
CC[C@H]1CN2CC[C@@H]1C[C@H]2[C@H](O)c1cc(N2CCC(CO)CC2)nc2ccc(OC)cc12	inactive
O=[N+]([O-])c1ccc(Oc2c(Cl)cc(S(=O)(=O)N3CCC(CN4CCC(c5c[nH]c6ccccc56)CC4)CC3)cc2Cl)c(Cl)c1	inactive
OC(CNC1CCCCCCC1)c1ccc(Cl)c(Cl)c1 (stereo not given)	inactive
Cc1[nH]c2ccccc2c1C1=CCN(CCCCCC23CCCc4cccc(c42)NC3=O)CC1 (stereo not given)	inactive
CC[C@H]1CN2CC[C@H]1C[C@H]2C(O)c1cc(OC)nc2ccccc12 (stereo not given in full)	inactive
CCCc1c(C(=O)NC2CCC(CN3CCC(c4c[nH]c5ccccc45)CC3)CC2)cnn1-c1c(Cl)cc(Cl)cc1Cl (stereo not given)	inactive
C/C=C1/CN2CC[C@H]1C[C@H]2[C@H](O)c1ccnc2ccc(OC)cc12	inactive
O=C(/C=C/c1ccc(Cl)c(Cl)c1)NCCCCCN1C2CCC1CC(c1c[nH]c3ccccc13)C2 (stereo not given)	inactive
